# Unmarked numbers belong to inactive results.
# Test system: Vero E6 infected with SARS-CoV-2
# Assay: inhibition of SARS-CoV-2 cytopathic effect; higher = more antiviral protection, active = above 15
# Conditions: 100 nM; 48 h
row,SMILES,inhibition of SARS-CoV-2 cytopathic effect
1,CO[C@H]1C[C@@H]2CC[C@@H](C)[C@@](O)(O2)C(=O)C(=O)N2CCCC[C@H]2C(=O)O[C@H]([C@H](C)C[C@@H]2CC[C@@H](O)[C@H](OC)C2)CC(=O)[C@H](C)/C=C(\C)[C@@H](O)[C@@H](OC)C(=O)[C@H](C)C[C@H](C)/C=C/C=C/C=C/1C [sirolimus],-1.82%
2,"Cl/C=C\C[N+]12CN3CN(CN(C3)C1)C2 [1-((Z)-3-chloroallyl)-1,3,5,7-tetraazaadamantan-1-ium]",-0.23%
3,Nc1nc2cc(-c3ccc4ncc(C(=O)N5CCOCC5)n4c3)ccc2o1,4.68%
4,C[C@@H](O)[C@H]1C(=O)N2C(C(=O)O)=C(S[C@@H]3CN[C@H](C(=O)N(C)C)C3)[C@H](C)[C@H]12 [meropenem],0.18%
5,CC(C)=CCC/C(C)=C/CC/C(C)=C/CC[C@]1(C)CCc2cc(O)cc(C)c2O1 [delta-tocotrienol],2.83%
6,Cc1cccc(/C=N/Nc2cc(N3CCOCC3)n3nc(-c4ccncc4)cc3n2)c1,27.3% (active)
7,CN1CCN(CCCN2c3ccccc3Sc3ccc(S(=O)(=O)N(C)C)cc32)CC1 [thioproperazine],5.52%
8,CN1CCN(C(=O)c2nc3ccc(Cl)cc3[nH]2)CC1,0.78%
9,Cc1cc(C(=O)Nc2nc3cccc(Cl)c3n2[C@@H]2CCCCN(C(=O)/C=C/CN(C)C)C2)ccn1,0.57%
10,COc1ccc(COc2cc3oc(=O)c4cc(C(C)O)ccc4c3cc2OC)cc1 (stereo not given) [palomid-529],0.02%
11,O=C1NC(=O)/C(=C/c2ccc3nccc(-c4ccncc4)c3c2)S1,1.55%
12,NCCCCN [putrescine],-0.12%
13,N=C(N)NS(=O)(=O)c1ccc(N)cc1 [sulfaguanidine],-0.35%
14,C=CC(=O)Nc1cc(Nc2nccc(-c3c[nH]c4ccccc34)n2)c(OC)cc1N(C)CCN(C)C,-10.5%
15,CC(=O)OCC(=O)[C@@]1(O)[C@@H](C)C[C@H]2[C@@H]3CCC4=CC(=O)C=C[C@]4(C)[C@@]3(F)[C@@H](O)C[C@@]21C [betamethasone-acetate],0.555%
16,Nc1nc(OCc2ccccc2)c2nc[nH]c2n1 [O6-benzylguanine],-5.93%
17,CC(C)C[C@H](NC(=O)[C@@H](COC(C)(C)C)NC(=O)[C@H](Cc1ccc(O)cc1)NC(=O)[C@H](CO)NC(=O)[C@H](Cc1c[nH]c2ccccc12)NC(=O)[C@H](Cc1cnc[nH]1)NC(=O)[C@@H]1CCC(=O)N1)C(=O)N[C@@H](CCCNC(=N)N)C(=O)N1CCC[C@H]1C(=O)NNC(N)=O [goserelin-acetate],2.63%
18,CS(=O)(=O)c1ccc(-c2cnc(N)c(C(=O)Nc3ccccc3)n2)cc1,1.58%
19,CO[C@@H](C)Cn1c(=O)n(C)c2cnc3ccc(-c4cncc(C(C)(C)O)c4)cc3c21,-0.9%
20,C[C@H](Nc1cc2c(-c3ccc4c(c3)OCO4)noc2cn1)c1ccccc1,-0.1%

row,SMILES,inhibition of SARS-CoV-2 cytopathic effect
1,CCC(Cc1c(I)cc(I)c(N)c1I)C(=O)O (stereo not given) [iopanic-acid],1.6%
2,Cc1cc(C(C)(C)C)c(O)c(C)c1CC1=NCCN1 [oxymetazoline],1.85%
3,CC(C)NC[C@@H](O)COc1ccc(CC(N)=O)cc1 (racemic) [atenolol-(+/-)],0.74%
4,COC(=O)/C=C/c1cccc(N(Cc2ccc(-c3ccc(N(C)C)cc3)cc2)C(=O)C2CCCCC2)c1 [fexaramine],-0.24%
5,N[C@@H](Cc1ccc(O)cc1)C(=O)NCC(=O)NCC(=O)O,1.16%
6,CSc1ccc2c(c1)[C@H](N1CCN(C)CC1)Cc1ccccc1S2 (racemic) [metitepine],-0.78%
7,Cc1ccccc1-c1cc(N2CCN(C)CC2)ncc1N(C)C(=O)C(C)(C)c1cc(C(F)(F)F)cc(C(F)(F)F)c1 [netupitant],-1.38%
8,COc1ccc2cc(-c3nc(-c4ccc([S+](C)[O-])cc4)[nH]c3-c3ccncc3)ccc2c1 (stereo not given) [tie2-kinase-inhibitor],0.64%
9,COc1cc2c(Oc3ccc(NC(=O)C4(C(=O)Nc5ccc(F)cc5)CC4)cc3F)ccnc2cc1OCCCN1CCOCC1 [foretinib],2.06%
10,CCC(=O)O[C@H]1[C@H](O[C@@H]2[C@@H](C)[C@H](O[C@H]3C[C@@](C)(OC)[C@@H](O)[C@H](C)O3)[C@@H](C)C(=O)O[C@H](CC)[C@@](C)(O)[C@H](O)[C@@H](C)C(=O)[C@H](C)C[C@@]2(C)O)O[C@H](C)C[C@@H]1N(C)C [erythromycin-estolate],2.51%
11,O=C(/C=C/c1ccc(O)cc1)c1ccc(O)cc1O [isoliquiritigenin],1.21%
12,NS(=O)(=O)c1cc2c(cc1Cl)NC(C(Cl)Cl)NS2(=O)=O (stereo not given) [trichlormethiazide],-10.5%
13,O=C(O)c1cc(N2N=C(C(F)(F)F)/C(=C/c3ccc(-c4ccccc4)o3)C2=O)ccc1Cl,0.66%
14,CC[C@H](CO)Nc1nc(Nc2cccc(-c3ccccn3)c2)c2ncn(C(C)C)c2n1,0.93%
15,Cc1ccc(OCCSc2ncccn2)c(Br)c1,-1.08%
16,C/C(O)=C(\C#N)C(=O)Nc1cc(Br)ccc1Br,-1.74%
17,Cc1cc(=O)n(-c2ccccc2)n1C [phenazone],-1.01%
18,C=CCN1CC[C@]23c4c5ccc(O)c4O[C@H]2/C(=N/NC(=O)c2ccccc2)CC[C@@]3(O)[C@H]1C5 [naloxone-benzoylhydrazone],0.75%
19,O=[N+]([O-])C(Br)(CO)CO [bronopol],0.32%
20,C=CCOc1ccccc1OCC(O)CNC(C)C (stereo not given) [oxprenolol],-1.99%
